Compound activity deposited in PubChem BioAssay by National Center for Advancing Translational Sciences (NCATS).
DNA Pol III inh – blocks replication by bacterial DNA polymerase III holoenzyme | reconstituted DNA polymerase III holoenzyme replication, biochemical | Potency, µM (doses to about 57.1 µM) | 71,000 tested, 0.25% active
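Reconstituted *E. coli* holoenzyme (0.35 nM Pol III, 1 nM beta, 154 nM SSB, 2 nM primase) was preincubated with compound for 15 min at RT. Synthesis on 1.4 nM ssM13Gori ran 35 min, then was stopped with PicoGreen/EDTA and read as dsDNA fluorescence.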
UbGFP stabilizer – proteasome inhibitors stabilizing ubiquitin-GFP reporter | Ubiquitin-GFP reporter cells, proteasome inhibition, GFP fluorescence; response scale: untreated = 0%, 10 µM MG-132 = 100% | Potency, µM (series often up to 45.9 µM), actives largely listed as activators | 67,000 tested, under 10 active | AID 526; active means well fitted activation curve with a large enough effect, not every such curve was filed as active; inconclusive means small, poorly fitted or top-dose-only effect, or another doubt; inactive means no such curve, though single readings can be large or run the other way
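U2OS cells stably expressing ubiquitin(G76V)-GFP, seeded overnight in 0.5% FBS medium, were exposed to compounds (qHTS, 46 uM to 2.9 nM) for 4 hr at 37 °C. GFP-positive cells were counted by laser cytometry (488 ex/515 em), normalized between basal and 10 uM MG-132.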
HBB splice mod – modulators of hemoglobin beta chain splicing; Potency, µM (titrated, usually from 46.1 µM), most hits filed as activators; HBB splicing reporter cell assay, activation; EGFP reporter with mutant IVS2-654 intron; response scale: normalised to 500 nM splice-correcting PNA; AID 925; 65,000 tested, 0.06% active
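HeLa cells stably expressing EGFP interrupted by mutant beta-globin intron 2 (IVS2-654), 500/well in 2% FCS. Treated with compound for 2 days at 37C. Splicing correction scored as total well GFP intensity (488 nm excitation, 500-520 nm emission); 500 nM antisense PNA served as control.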
Tau fil binding – tau filament binding. recombinant tau filaments, thioflavin S fluorescence, 15 h; filaments grown with octadecylsulfate alongside compound. AID 596. Potency, µM (top dose mostly 57.1 µM). 71,000 tested, 2% active. P10636;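 further: actives lower thioflavin S fluorescence by blocking filaments or displacing dye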
Target sequence (P10636 whole entry, looked up): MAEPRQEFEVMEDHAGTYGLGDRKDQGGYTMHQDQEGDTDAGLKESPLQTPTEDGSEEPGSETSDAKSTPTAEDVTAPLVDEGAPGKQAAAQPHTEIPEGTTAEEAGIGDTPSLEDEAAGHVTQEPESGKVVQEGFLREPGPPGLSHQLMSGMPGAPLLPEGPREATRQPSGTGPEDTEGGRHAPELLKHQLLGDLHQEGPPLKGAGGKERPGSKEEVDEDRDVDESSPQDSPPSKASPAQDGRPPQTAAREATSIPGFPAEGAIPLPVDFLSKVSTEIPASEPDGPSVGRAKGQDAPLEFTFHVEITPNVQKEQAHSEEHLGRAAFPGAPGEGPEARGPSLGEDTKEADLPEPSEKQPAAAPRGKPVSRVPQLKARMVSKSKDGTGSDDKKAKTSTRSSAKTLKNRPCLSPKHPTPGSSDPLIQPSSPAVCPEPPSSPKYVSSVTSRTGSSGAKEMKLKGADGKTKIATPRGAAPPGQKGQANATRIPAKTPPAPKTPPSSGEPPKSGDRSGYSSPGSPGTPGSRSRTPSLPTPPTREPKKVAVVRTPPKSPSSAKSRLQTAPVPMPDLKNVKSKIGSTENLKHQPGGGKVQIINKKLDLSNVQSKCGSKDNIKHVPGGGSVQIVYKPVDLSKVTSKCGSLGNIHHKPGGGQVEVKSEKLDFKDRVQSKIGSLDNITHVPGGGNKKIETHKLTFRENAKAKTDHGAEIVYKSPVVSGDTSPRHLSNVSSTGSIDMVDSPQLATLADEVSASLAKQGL
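Recombinant tau protein (human, 1 uM final) plus 30 uM ODS in HEPES pH 7.4 with NaCl, DTT and thioflavine S. Compound present from the start; fluorescence at 510 nm after 15 h, 37 C.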
ALOX15 inhib – blocks human 15-lipoxygenase activity; purified 15hLO-1, xylenol orange hydroperoxide absorbance; Potency, µM (doses to about 57.1 µM), hits mostly inhibitors; 74,000 tested, 1.4% active; AID 887; further: nearly all actives have a fitted effect of over 55% in size
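Hydroperoxide formed from arachidonic acid (50 uM) by purified human 15hLO-1 (40 nM) oxidizes ferrous iron, and the ferric-xylenol orange complex is read at 573 versus 405 nm. Compounds were preincubated 15 min; reaction ran 6 min at room temperature.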
GFP derepression – epigenetic GFP locus derepression in mouse cells. mouse C127i GFP locus derepression, cytometry, 30 h. Potency, µM (doses to about 46.1 µM). 68,000 tested, 0.09% active. AID 597
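Murine C127i mammary cells carrying a silenced, stably integrated CMV-driven GFP reporter were treated with compound for 30 hours at 37 C. After PBS washes, GFP-positive cells were counted by laser-scanning microplate cytometry.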
Hits are given with their value; - = inactive; ? = inconclusive; . = no result shown; ! = not confirmed by another sample; [ ] = remark or other dose. Sampled rows, rich in hits. Any-hit rate of the full collection: about 3.2%. Unless noted, the call rests on the fitted dose curve; in most records, active means well fitted curve in the direction sought with a large enough effect; inconclusive means small, poorly fitted or top-dose-only effect, or another doubt; inactive means no such curve, though single readings can be large; an effect the other way counts as inactive or inconclusive.

SMILES | DNA Pol III inh | UbGFP stabilizer | HBB splice mod | Tau fil binding | ALOX15 inhib | GFP derepression
c1ccc(Nc2ccc(Nc3ccccc3)cc2)cc1 | - | . | - | 12.6µM | 3.98µM | .
CCc1nc(CNC(=O)c2cc(OC)c(OC)c(OC)c2)no1 | - | - | - | - | 10µM | -
c1ccc(-c2ccccc2)cc1 | - | . | - | - | - | .
CNC(C)(C)Cc1ccccc1 | - | - | - | - | - | -
CN[C@@H](C)[C@@H](O)c1ccccc1 | - | - | - | - | 0.398µM | -
Nc1ccnn1C1CCNCC1 | - | - | . | 25.1µM | - | -
C[C@@]12CC[C@H]3[C@@H](CCC4=CC(=O)CC[C@]43C)[C@H]1CCC2=O | - | - | - | - | . | -
CN1CC[C@@H]2CN3CCc4cccc(c43)[C@H]2C1 | - | - | . | - | 12.6µM | -
C[C@@H]1O[C@H](O[C@H]2C[C@@H](O)[C@]3(CO)[C@H]4[C@H](O)C[C@]5(C)[C@@H](C6=CC(=O)OC6)CC[C@@]5(O)[C@H]4CC[C@]3(O)C2)[C@@H](O)[C@H](O)[C@H]1O | - | - | . | ? | . | -[9.22 µM]
COc1cccc(-n2c(C)nc3ccccc3c2=O)c1 | . | . | . | . | . | -
O=c1cccc2n1C[C@@H]1C[C@H]2CN2CCCC[C@H]12 | - | - | . | 31.6µM | . | -[9.22 µM]
CN(N=O)c1cc(O)ccc1O | 3.16µM | - | - | ? | 15.8µM | -
C=CCc1cc(OC)c2c(c1OC)OCO2 | . | . | . | . | 3.98µM | .
C[C@@H]1O[C@H]1P(=O)(O)O | - | - | - | - | - | -
CC[C@@H]1CN2CC[C@@H]1C[C@H]2[C@@H](O)c1ccnc2ccc(OC)cc12 | - | - | . | ? | . | -[9.22 µM]
COc1c2c(cc3c1OCO3)CC[N+](C)=C2 | . | . | . | . | - | .
CCCN1CCc2cccc3c2[C@@H]1Cc1ccc(O)c(O)c1-3 | - | - | - | - | ? | -
NNc1c(C(N)=O)c2c(N)ncnc2n1[C@@H]1O[C@H](CO)[C@@H](O)[C@@H]1O | -[11.4 µM] | -[9.17 µM] | -[9.22 µM] | -[11.4 µM] | . | -[9.22 µM]
COP(=S)(OC)SCn1nnc2ccccc2c1=O | - | . | - | . | 12.6µM | .
COc1ccc2c3c1O[C@@H]1C(=O)CC[C@@]4(O)[C@@H](C2)N(CC2CC2)CC[C@]314 | - | - | - | - | - | -
C[C@H]1CC[C@]2(NC1)O[C@@H]1C[C@@H]3[C@@H]4CC=C5C[C@H](O)CC[C@@]5(C)[C@H]4CC[C@@]3(C)[C@H]1[C@@H]2C | - | - | . | ? | . | -[9.22 µM]
CC1=NN=C(c2ccc(N)cc2)c2cc3c(cc2C1)OCO3 | - | - | - | 31.6µM! | - | -
COC(=O)c1c(C)ccc2c(O)c3c(cc12)C(=O)c1c2c(cc(O)c1C3=O)[C@@]1(C)O[C@@](C)(O2)[C@@H](O)[C@H](N(C)C)[C@H]1O | -[11.4 µM] | -[9.17 µM] | -[9.22 µM] | 3.98µM | ? | -[9.22 µM]
COc1cc2c(cc1O)CC1c3c(cc(O)c(OC)c3-2)CCN1C (stereo not given) | . | . | . | . | - | .
C=C[C@@H]1CN2CC[C@H]1C[C@H]2[C@@H](O)c1ccnc2ccccc12 | - | - | . | - | . | -[9.22 µM]
SMILES | DNA Pol III inh | UbGFP stabilizer | HBB splice mod | Tau fil binding | ALOX15 inhib | GFP derepression
C[C@@]12CC[C@H](O)C[C@@H]1CC[C@H]1[C@H]2C[C@@H](O)[C@]2(C)[C@@H](C3=CC(=O)OC3)CC[C@@]12O | - | - | . | - | . | -[9.22 µM]
COc1cc2c(cc1O)C[C@H]1c3c(cc(OC)c(O)c3-2)CCN1C | - | - | . | 39.8µM | - | -[9.22 µM]
CN1CCC(n2nccc2N)CC1 | - | - | - | - | - | -
O=c1[nH]oc2c1CCNC2 | - | - | - | 31.6µM! | - | -
CCN1C[C@@]2(C)CC[C@H](O)[C@@]34[C@@H]5C[C@H]6[C@H](O)[C@@H]5[C@](O)(C[C@@H]6OC)[C@H](C[C@@H]23)[C@H]14 | - | - | . | ? | . | -[9.22 µM]
c1ccc2c(c1)Sc1ccccc1N2C[C@H]1CN2CCC1CC2 | -[11.4 µM] | -[9.17 µM] | -[9.22 µM] | 1.58µM | -[11.4 µM] | -[9.22 µM]
C=CCN1CC[C@]23c4c5ccc(O)c4O[C@@H]2/C(=N/NC(=O)c2ccccc2)CC[C@@]3(O)[C@H]1C5 | - | - | - | - | - | -
C=CC1CC=CCC1 (stereo not given) | - | . | - | - | 31.6µM | .
CC(C)(OO)c1ccccc1 | - | . | - | - | 0.126µM | .
COc1cccc2c1C(=O)c1c(O)c3c(c(O)c1C2=O)C[C@](O)(/C(C)=N\O)C[C@@H]3O[C@H]1C[C@H](N)[C@@H](O)[C@H](C)O1 | 1µM | -[9.17 µM] | -[9.22 µM] | 1.58µM | -[11.4 µM] | -[9.22 µM]
CC[C@H]1[C@@H]2C[C@@H]3[C@@H]4N(C)c5ccccc5[C@@]45C[C@@H]([C@H]2[C@@H]5O)N3[C@@H]1O | - | - | . | ? | . | -[9.22 µM]
CN[C@H]1[C@H](C)O[C@@H](O[C@@H]2C/C=C(/C)C/C(C)=C\C=C/CC[C@@H](C)CNC(=O)/C=C\C=C/[C@H]2C)C[C@@H]1O | -[11.4 µM] | -[9.17 µM] | -[9.22 µM] | -[11.4 µM] | . | -[9.22 µM]
COC(=O)c1ccccc1-n1c(C)nc2ccccc2c1=O | - | - | - | - | - | -
C[C@@H]1O[C@@H](O[C@H]2C[C@@H](O)[C@]3(CO)[C@@H]4[C@@H](O)C[C@]5(C)[C@H]([C@@H]6COC(=O)C6)CC[C@@]5(O)[C@H]4CC[C@@]3(O)C2)[C@H](O)[C@H](O)[C@@H]1O | - | - | - | - | - | -
O[N+]1=CC=CCC1=S.On1ccccc1=S.[Zn] | . | . | . | . | 2.51µM | .
COC(=O)[C@]1(C)CC[C@@]2(C)CC[C@@]3(C)C4=CC=C5C(=CC(=O)C(O)=C5C)[C@@]4(C)CC[C@@]3(C)C2C1 (stereo not given in full) | . | . | . | . | 2µM | .
O=c1c2ccccc2[se]n1-c1ccccc1 | - | - | - | - | 0.398µM | -
CCCCN1C(=O)NC(=O)C2(Cc3c(nc4ccccn4c3=O)N3CCc4ccccc4C32)C1=O (stereo not given) | - | - | - | - | 20µM | -
C[C@H]1CC[C@@H]2[C@@H](C)C(=O)O[C@H]3O[C@@]4(C)CC[C@@H]1[C@]32OO4 | - | - | . | ? | . | -[9.22 µM]
COc1ccc2c(c[n+](C)c3c4cc5c(cc4ccc23)OCO5)c1OC | - | - | - | 31.6µM | ? | -
COc1ccc(P2(=O)Nc3ccccc3N2)cc1 | - | . | -[0.369 µM] | 15.8µM | ? | -
[Cl-].[Cl-].[Hg+2] | 31.6µM | . | - | - | 0.0126µM | .
CC(C)(C)[C@@]1(O)C[C@@H]2OC(=O)C[C@@]23C(=O)O[C@H]2OC(=O)[C@@H](O)[C@]231 | - | - | . | ? | . | -[9.22 µM]
Cc1ccc(O)cc1 | - | . | - | - | - | .
COc1cc2c(cc1OC)[C@]13CCN4CC5=CCO[C@@H]6CC(=O)N2[C@@H]1[C@H]6[C@@H]5C[C@H]43 | - | - | . | ? | . | -[9.22 µM]
